Compound activity (PubChem BioAssay)
Compounds with a hit are over-represented: about 2.6% of the library has one in this group of screens.
Cruzain noTriton = qHTS Assay for Promiscuous and Specific Inhibitors of Cruzain (without detergent) | Cruzipain (Trypanosoma cruzi), P25779 | purified cruzain, Z-FR-AMC fluorescence, no detergent | Potency, µM, without a hit: max response, negative = inhibition, hits mostly inhibitors | hit rate 2.3% among 200,000;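 further: plate controls were enzyme without inhibitor for no effect and buffer without enzyme for full effect; nearly all actives have a fitted effect of over 40% in size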
Target sequence (P25779 123-467 limits assumed): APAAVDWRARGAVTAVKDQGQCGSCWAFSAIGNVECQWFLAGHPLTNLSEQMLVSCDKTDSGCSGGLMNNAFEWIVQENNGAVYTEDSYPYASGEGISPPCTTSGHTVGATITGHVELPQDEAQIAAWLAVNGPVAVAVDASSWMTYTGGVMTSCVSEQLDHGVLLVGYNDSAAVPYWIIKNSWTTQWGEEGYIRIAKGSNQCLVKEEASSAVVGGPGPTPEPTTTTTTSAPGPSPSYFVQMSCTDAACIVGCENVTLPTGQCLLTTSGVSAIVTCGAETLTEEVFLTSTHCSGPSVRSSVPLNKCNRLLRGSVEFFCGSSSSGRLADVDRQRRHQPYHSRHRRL
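Purified cruzain at 1.5 nM, pre-incubated 15 min with compound at room temperature in 100 mM sodium acetate pH 5.5, 5 mM DTT, 0.00005% Triton X-100. Reaction started with 2 uM Z-FR-AMC; AMC fluorescence increase over 60 s gives rate.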
Cruzain inh Det = qHTS Assay for Promiscuous and Specific Inhibitors of Cruzain (with detergent); Cruzipain (Trypanosoma cruzi), P25779; purified cruzain, Z-FR-AMC fluorescence, 0.01% Triton; Potency, µM, without a hit: max response, negative = inhibition, most hits filed as inhibitors; hit rate 0.43% among 200,000; AID 1478, 2009;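 further: plate controls were neutral wells for no effect and buffer without enzyme for full effect; nearly all actives have a fitted effect of over 40% in size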
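Read-out: AMC fluorescence (360 nm excitation, 450 nm emission), four reads over 2 min, first-to-third difference used. Conditions: cruzain 1.5 nM, Z-FR-AMC 2 uM, pH 5.5 acetate, 5 mM DTT, 0.01% Triton X-100.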
* hit, by the source's call; ? = inconclusive. The call rests on the fitted dose curve; in most records, active means well fitted curve in the direction sought with a large enough effect; inconclusive means small, poorly fitted or top-dose-only effect, or another doubt; inactive means no such curve, though single readings can be large; an effect the other way counts as inactive or inconclusive. Potency means the concentration at half of the fitted maximal effect.

SMILES	Cruzain noTriton	Cruzain inh Det
Cc1ccc(OCC(=O)Nc2nc(-c3ccc(Br)cc3)ns2)cc1	8%	-4%
COc1ccc(C(=O)CSc2nnc(-c3cc(C)on3)o2)cc1	-16%	-5%
Cc1ccc(-c2c3c(=O)n(C)c(=O)n(C)c3c3cnc4ccccc4n23)cc1	-6%	1%
CCCCCCCCNc1nc(Cl)nc(NCc2ccco2)n1	16µM*	-2%
C/C(=N/NC1=NCCN1)c1cn(C2=NCCN2)nc1C	13%	-2%
CC(=O)c1cccc(NC(=O)C(OC(=O)c2cccs2)c2ccccc2)c1 (configuration not stated)	32µM*	-6%
O=C1CC2(CCCC2)CC(=O)N1CCCCNC[C@H]1COc2ccccc2O1	12%	-5%
COc1ccc2[nH]c3c(c2c1)CCn1c-3nc2ccccc2c1=O	-13%	1%
COC(=O)c1ccccc1NC(=O)CCC(=O)N1CC(C)Sc2ccccc21 (configuration not stated)	3%	-6%
CC(C)NCc1c(O)c(Br)cc2oc3c(c12)CCCC3	13µM*	0%
CCN1CCN(c2oc(/C=C/c3ccccc3OC)nc2C#N)CC1	32µM*	-25%
COc1ccc2c(c1)CCc1sc(NC(=O)c3ccc(C)cc3)nc1-2	-8%	-6%
Cc1ccccc1C(=O)N1CCc2cc(-c3nc(NC(=O)Cc4ccc5c(c4)OCO5)sc3C)ccc21	3.2µM*	-14%
CC(C)n1nc(C(=O)Nc2nnc(SCc3c(Cl)cccc3Cl)s2)c2ccccc2c1=O	13µM*	-1%
Cc1ccccc1C(=O)Nc1ccc(C(=O)NNC(=O)CCCOc2ccc(Cl)cc2Cl)cc1	10µM*	3%
CCn1c(CNc2ccc(F)cc2)nnc1SCCN1CCCCC1	-1%	-1%
CC(=O)Oc1oc(-c2ccccc2)nc1/C=N/c1ccccn1	13µM*	14µM*
Cc1cc(C)c(-c2csc(NC(=O)c3cc([N+](=O)[O-])ccc3N3CCOCC3)n2)c(C)c1	-14%	-4%
Cc1cccc(CSc2nc3ccncc3n2CC(=O)Nc2ccc(C)c(C)c2)c1	5%	-3%
CCCCC[C@H](O)/C=C/[C@@H]1[C@@H](C/C=C\CCCC(=O)OC)[C@@H](O)C[C@H]1O	?	25µM*
CC(=O)Nc1nc(NC(C)=O)c2[nH]c(CO)nc2n1	8%	1%
COc1cc(/C=C(\C#N)c2nc3ccccc3[nH]2)ccc1OC(=O)c1ccco1	-9%	-4%
Cc1cc(C(=O)Nc2nnc(C3CCCCC3)s2)cs1	?	13%
COc1ccc(Oc2ncc3nc(CCc4ccccc4)c(=O)n(C[C@H]4CCCO4)c3n2)cc1	2%	-4%
N.N.O=C(O)C1(C(=O)O)CCC1.[Pt]	?	3%
SMILES	Cruzain noTriton	Cruzain inh Det
Cc1ccc(N2CCN(C3=NC(=O)C(Cc4ccccc4)S3)CC2)cc1 (configuration not stated)	-4%	28µM*
COC(=O)N[C@H](c1ccccc1)[C@@]1(C)C[C@@H]1[C@@H](C)C(=O)Nc1ccc2ccccc2c1	-1%	-1%
COc1ccc(-c2c3c(=O)n(C)c(=O)n(C)c3c3c(-c4cccc(C)c4)nc4ccccc4n23)cc1	?	-2%
Cc1csc(NC(=O)CSc2nnc(C)n2Cc2ccco2)n1	0%	1%
CCn1c2ccccc2c2cc(/C(C)=N/O)ccc21	2%	-10%
CCn1c(C)c(/C=N/Nc2nc3ccccc3s2)c2ccccc21	13µM*	-1%
O=C(CSc1ccccc1)Nc1ccc(N2CCN(c3ccccc3)CC2)c(F)c1	13µM*	9%
CC(C)N(C(=O)CSc1nn2c(=O)c(C(C)(C)C)nnc2s1)c1ccccc1	19%	-6%
COc1cccc(Nc2sc(C(=O)c3ccc(F)cc3)c(N)c2C(=O)NCc2ccc(Cl)cc2)c1	-16%	-3%
O=C(c1ccccc1)N1c2nc(-c3ccco3)nn2C2(CCCCC2)[C@@H]2CCCC[C@@H]21	-1%	-2%
CCOc1ccc(C2Nc3cccc4cccc(c34)N2)cc1OC	-9%	-14%
CCOC(=O)c1scc(-c2ccc(C)cc2)c1S(=O)(=O)Nc1cccc(CC)c1	-7%	0%
COc1ccc(-c2nnc(CSc3nc4ccccc4c(=O)n3C)o2)cc1OC	?	0%
CCCn1c(SCc2nc(-c3cc(OC)ccc3OC)no2)nnc1-c1ccc(Cl)cc1	22%	-8%
Cc1nn(-c2ccccc2)c(N2CCCC2)c1/C=N/n1cnc2scc(-c3ccccc3)c2c1=O	-3%	-1%
Cc1ccc(C)c(NC(=O)CN(Cc2ccccc2)S(=O)(=O)c2ccc3nc(C)sc3c2)c1	-2%	-3%
Cc1cc(C(=O)COC(=O)c2ccc(N)c([N+](=O)[O-])c2)c(C)n1-c1ccc2c(c1)OCO2	13µM*	-2%
O=C1OCCN1C(=O)[C@H]1[C@H](c2ccccc2)C(c2ccccc2)=NN1c1ccc(Br)cc1	20µM*	-5%
COc1ccccc1-c1nc(CNC(=O)Nc2ccccc2)c(C)o1	1%	0%
COc1cccc(-c2nn3c(-c4ccccn4)nnc3s2)c1	1%	-2%
COc1cc(-c2noc(-c3ccc(NCc4cccnc4)c([N+](=O)[O-])c3)n2)cc(OC)c1OC	?	-11%
O=C(CCS(=O)(=O)c1cccs1)Nc1ccc(C(=O)Nc2cccc(Cl)c2)cc1	-25%	-11%
Cc1nc2nc(NC(=O)C(C)C)[nH]n2c(=O)c1Cc1ccccc1	22%	4%
COc1ccc(CN=CC2=C(O)CNC2=O)cc1	-2%	8%
O=C1CSC(c2nn(-c3ccccc3)cc2-c2cc3ccccc3oc2=O)N1Cc1ccco1 (configuration not stated)	?	25µM*
SMILES	Cruzain noTriton	Cruzain inh Det
O=C(CCCSc1nc2ccccc2[nH]1)Nc1nnc(-c2ccccc2)o1	-1%	2%
C=CCN=C1NN=C(c2cc(C)n(CC=C)c2C)CS1	25µM*	-8%
COc1ccc(OC)c(NC(=O)Cc2c(C)n(C(=O)c3ccc(Cl)cc3)c3ccc(OC)cc23)c1	-5%	1%
CSCCC(N)C(=O)NC(CC(C)C)C(=O)NC(Cc1ccccc1)C(=O)O (configuration not stated)	-1%	2%
Cc1cccc(OCC(=O)Nc2c(C(=O)N3CCN(c4ccccc4F)CC3)oc3ccccc23)c1	?	-10%
Cc1nc(N2CCN(Cc3nc4ccccc4[nH]3)CC2)c2oc3ccccc3c2n1	?	-6%
O=S(=O)(Nc1ccc2c(c1)nc1n2CCN(Cc2ccccc2)C1)c1ccccc1	?	-5%
Fc1cnc(N2CCc3ccccc32)nc1N1CCc2ccccc21	3.2µM*	7%
CCCSc1nc2c([nH]c3ccccc32)c(=O)n1C	-4%	0%
CN(c1ccccc1)S(=O)(=O)c1ccc(Cl)c(C(=O)Nc2nc3ccccc3[nH]2)c1	?	-2%
COc1cc(SC#N)ccc1N=Cc1c(C)[nH]n(-c2ccc(C)c(C)c2)c1=O	-5%	-5%
Nc1c(-c2cccs2)cnn1-c1nc(-c2ccc(Cl)cc2Cl)cs1	25µM*	0%
